Compounds with a hit are over-represented: about 15% of the library has one in this group of screens.
12-LOX inh – Primary qHTS assay for inhibitors of human arachidonate 12S-lipoxygenase (ALOX12): Round 2 | purified 12hLO, xylenol orange hydroperoxide absorbance | Potency, µM (top dose mostly 108 µM), for inactives: top-dose activity change, negative = inhibition, hits mostly inhibitors | Polyunsaturated fatty acid lipoxygenase ALOX12 (Homo sapiens), P18054 | AID 1671190, 2021 | 1.1% of 580,000 active
Target sequence (P18054 whole entry, looked up): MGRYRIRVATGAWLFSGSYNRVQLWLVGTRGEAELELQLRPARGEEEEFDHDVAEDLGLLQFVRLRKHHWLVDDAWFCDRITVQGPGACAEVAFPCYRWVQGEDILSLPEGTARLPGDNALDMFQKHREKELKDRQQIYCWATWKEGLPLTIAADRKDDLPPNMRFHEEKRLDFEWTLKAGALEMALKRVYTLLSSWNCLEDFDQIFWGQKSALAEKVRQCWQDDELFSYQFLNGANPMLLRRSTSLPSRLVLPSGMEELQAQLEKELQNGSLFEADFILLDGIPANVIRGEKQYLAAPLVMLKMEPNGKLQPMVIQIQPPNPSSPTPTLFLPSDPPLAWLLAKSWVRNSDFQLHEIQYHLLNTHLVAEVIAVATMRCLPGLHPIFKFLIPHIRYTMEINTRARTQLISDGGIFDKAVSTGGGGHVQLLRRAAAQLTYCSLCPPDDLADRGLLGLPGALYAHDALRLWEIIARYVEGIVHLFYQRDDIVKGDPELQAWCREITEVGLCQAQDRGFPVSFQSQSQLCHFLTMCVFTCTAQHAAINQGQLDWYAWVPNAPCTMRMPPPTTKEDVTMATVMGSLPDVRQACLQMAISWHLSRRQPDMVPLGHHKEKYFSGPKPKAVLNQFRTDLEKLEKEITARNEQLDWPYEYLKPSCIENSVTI
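Hydroperoxide product was detected by ferrous iron/xylenol orange as the 573 to 405 nm absorbance ratio. Arachidonic acid at 40 uM (final) was turned over for 30 min at room temperature by 150 nM human 12hLO, pH 7.0 Hepes buffer, after 15 min compound preincubation.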
TDP1 cell noCPT – qHTS for Inhibitors of human tyrosyl-DNA phosphodiesterase 1 (TDP1): qHTS in cells in absence of CPT | DT40 Tdp1-/- hTDP1 cells, no CPT, ATP luminescence, 48 h | Potency, µM (doses to about 46.2 µM), for the others: at the top dose activity change, negative = growth inhibition, most hits filed as inhibitors | 15% of 420,000 active | AID 686978, 2013; note: nearly all actives have a fitted effect of over 55% in size
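Chicken DT40 Tdp1-/- cells complemented with human TDP1, screened without camptothecin (DMSO vehicle only), 400 cells/well. Compounds pin-transferred, cells incubated at 37 °C for at least 48 hr. Growth read as ATP-dependent luminescence (CellTiter-Glo, 30 min at RT).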
ELG1 repair inh – qHTS screen for small molecules that inhibit ELG1-dependent DNA repair in human embryonic kidney (HEK293T) cells expressing luciferase-tagged ELG1; Potency, µM (highest dose often 46.1 µM), for inactives: top-dose activity change, negative = inhibition, most hits filed as inhibitors; HEK293T ELG1-luciferase reporter, luminescence, 16 h; DNA damage induced by 5-fluorouridine; 2.3% of 330,000 active; AID 504467, 2011; note: nearly all actives have a fitted effect of over 55% in size
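Step one: seed 2,000 cells per well. Step two: pin-transfer compound or DMSO alongside 5-fluorouridine. Step three: incubate 16 hr, 37 °C, 5% CO2. Step four: add ONE-Glo, wait 30 min, read luminescence.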
RORg inh – qHTS for inhibitors of ROR gamma transcriptional activity; 5.4% of 310,000 active; Potency, µM (highest dose often 53.6 µM), for the others: at the highest dose activity change, negative = inhibition, hits mostly inhibitors; Drosophila S2 Gal4-RORgamma UAS-luciferase reporter, 20 h; Nuclear receptor ROR-gamma (Mus musculus), P51450; note: nearly all actives have a fitted effect of over 60% in size
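Drosophila Schneider cells stably carrying a metallothionein-driven Gal4 DBD–ROR gamma fusion and a UAS-Photinus luciferase reporter were exposed to compound for 1 hr, then induced with copper sulfate (700 uM final) for 20 hr at ambient temperature before luminescence reading.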
TDP1 cell CPT – qHTS for Inhibitors of human tyrosyl-DNA phosphodiesterase 1 (TDP1): qHTS in cells in presence of CPT; chicken DT40 Tdp1-/-;hTDP1 cells + 20 nM CPT, ATP luminescence, 48 h; Potency, µM (series often up to 46.2 µM), inactives show top-dose activity change, negative = growth inhibition, most hits filed as inhibitors; 12% of 420,000 active; note: nearly all actives have a fitted effect of over 55% in size
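Chicken DT40 Tdp1-/- cells stably complemented with human TDP1 were seeded at 400 cells/well in medium containing 20 nM camptothecin, exposed to pin-transferred compounds, and grown at 37 °C for at least 48 hr. Viability was read as ATP luminescence.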
VP16 counter – VP16 counterscreen qHTS for inhibitors of ROR gamma transcriptional activity; Drosophila S2 Gal4-VP16 UAS-luciferase, luminescence, 20 h; Potency, µM (doses to about 53.6 µM), for the others: at the top dose activity, negative = inhibition, usual class: inhibitors; 3.5% of 310,000 active; AID 2546, 2010;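 note: Gal4-VP16 expression switched on by copper sulfate through the metallothionein promoter; nearly all actives have a fitted effect of over 50% in size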
Active calls of the source: *. Calls come from the whole dose curve; as a rule, active = well fitted curve in the direction sought with a large enough effect; inconclusive = small, poorly fitted or top-dose-only effect, or another doubt; inactive = no such curve, though single readings can be large; an effect the other way counts as inactive or inconclusive. % is set by controls: 0 for no effect and ±100 for the full control effect; potency is the fitted concentration of half-maximal effect.

For CC(C)c1ccc(OCC(=O)NC2CC(C)(C)NC(C)(C)C2)c(Br)c1 the results were 12-LOX inh -4%, TDP1 cell noCPT inconclusive, ELG1 repair inh -2%, RORg inh -15%, TDP1 cell CPT inconclusive and VP16 counter 3%.
Screening Oc1ccc(/C=C/c2ccc3cccc(O)c3n2)cc1Br returned 12-LOX inh inconclusive, TDP1 cell noCPT inconclusive, ELG1 repair inh inconclusive, RORg inh 3.2µM*, TDP1 cell CPT inconclusive and VP16 counter 18µM*.
Screening O=C(Nc1cccc(OC(F)(F)F)c1)c1cccc2c(-c3cccnc3)coc12 returned TDP1 cell noCPT 21µM* and TDP1 cell CPT 23µM*.
Screening C/C(=N\N=C(N)N)c1cccc([N+](=O)[O-])c1 returned 12-LOX inh inconclusive, TDP1 cell noCPT 13µM*, ELG1 repair inh 5%, RORg inh 2%, TDP1 cell CPT inconclusive and VP16 counter -4%.
COc1ccc(NC(=O)Cn2c(SCc3ccc(C)cc3)nc3cccnc32)cc1OC was read as 12-LOX inh inconclusive, TDP1 cell noCPT 1.6µM* and TDP1 cell CPT 2.3µM*.
For CCCCN(C)C(=O)CCC1CCN(c2cc(NC3CC3)ncn2)CC1 the results were 12-LOX inh 45%.
Screening COC(=O)CSc1[nH]c2ccc(F)cc2c1[N+](=O)[O-] returned 12-LOX inh inconclusive, TDP1 cell noCPT inconclusive, ELG1 repair inh 17%, RORg inh -33%, TDP1 cell CPT 21µM* and VP16 counter 3%.
Screening Cc1snc(SCC(=O)N/N=C(\N)COc2cccc(C(F)(F)F)c2)c1C#N returned 12-LOX inh -5%, TDP1 cell noCPT -6%, ELG1 repair inh 5%, RORg inh 5µM*, TDP1 cell CPT -20% and VP16 counter 6.3µM*.
`CN(C)CCNC(=O)c1ccc(Cn2c(SCc3ccc(F)cc3)nc3cccnc32)cc1` gave 12-LOX inh -19%, TDP1 cell noCPT inconclusive and TDP1 cell CPT inconclusive.
O=C(NNc1cc(C(F)(F)F)nc2ccccc12)Nc1cccc(Cl)c1 was read as 12-LOX inh inconclusive, TDP1 cell noCPT 16µM*, ELG1 repair inh inconclusive, RORg inh inconclusive, TDP1 cell CPT inconclusive and VP16 counter 6%.
Screening Cc1cccc(CNC(=O)c2cc3c(N(C)Cc4ccccc4)nc(C)cn3n2)c1 returned 12-LOX inh 11%.
For CSc1cc(-c2ccccc2)n(C)c(=O)c1C#N the results were 12-LOX inh -3%, TDP1 cell noCPT inconclusive, ELG1 repair inh 1%, RORg inh -30%, TDP1 cell CPT 19% and VP16 counter -11%.
For Cc1cccc(C(=O)NCC(c2cccs2)S(=O)(=O)c2cccs2)c1 (configuration not stated) the results were 12-LOX inh -21%, TDP1 cell noCPT 15µM* and TDP1 cell CPT inconclusive.
For COc1ccc(Cn2c(CCCO)nc3ccccc32)cc1OC the results were 12-LOX inh 0%, TDP1 cell noCPT 7%, ELG1 repair inh 7%, RORg inh -10%, TDP1 cell CPT 1% and VP16 counter 10%.

Source: PubChem BioAssay (National Center for Advancing Translational Sciences (NCATS))
